KB-V1 MDR tox = qHTS assay for MDR1-selective chemotherapeutics: Primary screen using the drug-selected MDR subline cells KB-V1; KB-V1 MDR cells viability, CellTiter-Glo, 72 h; Potency, µM (top dose mostly 46.1 µM), hits mostly cytotoxic; 3.4% of 400,000 active; further: on the % scale 0 is the no-effect control and ±100 the full control effect; nearly all actives have a fitted effect of over 60% in size
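Readout: CellTiter-Glo luminescence, 10 min after addition. Cells: KB-V1 MDR subline, 72 h at 37 degrees C with compound. Analysis: corrected, normalized data fitted to concentration-effect curves.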
KB-3-1 cytotox = qHTS assay for MDR1-selective chemotherapeutics: Primary screen using the parental adenocarcinoma cell KB-3-1 | KB-3-1 viability, CellTiter-Glo ATP luminescence, 72 h | Potency, µM (doses to about 46.1 µM), hits mostly cytotoxic | 1.4% of 400,000 active; further: on the % scale 0 is the no-effect control and ±100 the full control effect; nearly all actives have a fitted effect of over 60% in size
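Here the drug-naive KB-3-1 line serves as comparator for MDR sub-line selectivity; cells received compound titrations, 72 h at 37 °C, then CellTiter-Glo readout.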
ATXN2 expr inh = Primary qHTS for Inhibitors of ATXN expression; HEK-293 ATXN2-luciferase reporter, luminescence, 24 h; Potency, µM (series often up to 57 µM), inactives show at the top dose activity change, negative = inhibition, actives largely listed as inhibitors; 0.72% of 360,000 active; AID 1745845, 2022; further: on the % scale 0 is the no-effect control and ±100 the full control effect; nearly all actives have a fitted effect of over 55% in size
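ATXN2-luciferase reporter cells (luciferase flanked by upstream and downstream ATXN2 gene portions) were treated 24 h at 37 °C with compounds at up to 57 uM. SteadyGlo luminescence gave expression; GF-AFC fluorescence gave viability.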
TGFb SMAD3 inh = qHTS for Inhibitors of TGF-b. HepG2 CAGA-GFP TGF-b/SMAD3 reporter, GFP fluorescence, 18 h; TGF-beta stimulated, 500 pg/mL final. Potency, µM (titrated, usually from 46.1 µM), for inactives: at the highest dose activity, negative = inhibition, actives largely listed as inhibitors. 1.2% of 410,000 active. AID 588855, 2011; further: on the % scale 0 is the no-effect control and ±100 the full control effect; nearly all actives have a fitted effect of over 65% in size
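Per well, imaged GFP fluorescence of HEPG2 CAGA-GFP cells gives the signal; cells get compound, then TGF-beta (500 pg/mL final), 18 h at 37 degrees C; %Activity versus -TGF-beta and +DMSO controls.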
ATXN viability = Viability Counterscreen for Primary qHTS for Inhibitors of ATXN expression | Potency, µM (highest dose often 56.7 µM), hits mostly cytotoxic | 0.49% of 400,000 active | AID 651635, 2014 | S2 cells (HEK-293 line with an ATXN2-luciferase reporter) viability, CellTiter-Fluor protease fluorescence, 24 h; further: nearly all actives have a fitted effect of over 40% in size
HepG2 viability = qHTS for Inhibitors of TGF-b: Cytotox Counterscreen; HepG2 CAGA-GFP viability, ATP luminescence, 18 h; Potency, µM (titrated, usually from 46.1 µM), inactives show at the highest dose activity change, negative = cytotoxicity, usual class: cytotoxic; 0.76% of 410,000 active; AID 588856, 2011
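HepG2 CAGA-GFP cells (1000/well, DMEM with 1% FBS) received compound, then TGF-beta at 500 pg/mL final, and were incubated 18 hours at 37 degrees C. Viability was read by CellTiter-Glo luminescence. Media-only wells were set as complete cell-killing and DMSO as no toxicity.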
* hit, by the source's call; i = inactive; ? = inconclusive; · = no result given. In the library only some 5.9% were active in any assay of this set; here they are far more common. The call rests on the fitted dose curve; in most records, active means well fitted curve in the direction sought with a large enough effect; inconclusive means small, poorly fitted or top-dose-only effect, or another doubt; inactive means no such curve, though single readings can be large; an effect the other way counts as inactive or inconclusive. Potency means the concentration at half of the fitted maximal effect.

SMILES | KB-V1 MDR tox | KB-3-1 cytotox | ATXN2 expr inh | TGFb SMAD3 inh | ATXN viability | HepG2 viability
CCOc1ccc(CNC(=O)c2ccc(NC(=O)N3CCCCc4ccccc43)cc2)cc1OC | i | i | 3% | -13% | i | -1%
CCC(=O)N1CCc2cc(Br)cc(S(=O)(=O)N3CCCC(C(=O)Nc4ccc(C(C)C)cc4)C3)c21 (stereo not given) | i | i | -10% | 41% | i | -6%
c1ccc(-c2noc(-c3ccncc3)n2)nc1 | i | ? | -32% | 13% | i | 10µM*
C=CCc1cccc(/C=N/NC(=O)c2ccc3nc[nH]c3c2)c1O | i | ? | 10µM* | -5% | i | 4%
CCC(C)NC(=O)c1nn(-c2ccc(C)cc2)nc1CO (stereo not given) | · | · | · | -12% | · | -5%
NS(=O)(=O)c1cc(C(=O)NN2C[C@H]3[C@H]4CCC(C4)[C@H]3C2)ccc1Cl | · | · | 1% | · | i | ·
Cn1c(C(=O)NCc2ccc(F)cc2)cc2cc(S(=O)(=O)N3CCCCC3)ccc21 | · | · | · | 36% | · | 6%
Cc1ccc(C(=O)Nc2cccc(C(=O)O)c2)cc1 | i | i | 2.5µM* | 5% | i | -24%
O=C(NC1=NCCS1)c1cc(-c2cccc(Br)c2)nc2ccccc12 | 15µM* | ? | 7% | -33% | i | -21%
CCCCN(C)CCCNC(=O)C1CCN(c2nc3ccc(CC)cc3s2)CC1 | i | i | ? | ? | · | 14µM*
O=C(NCc1ccccc1)C(c1cccs1)N(C(=O)c1csnn1)C1CC1 (stereo not given) | 18µM* | i | 1% | ? | i | -2%
CCn1c(SCC(=O)N2CCN(c3ccccc3)CC2)nc2c([nH]c3ccccc32)c1=O | i | ? | -11% | 5% | i | -2%
COc1ccc2nc(C)cc(Nc3ccc(Cl)c(Cl)c3)c2c1 | ? | ? | 25µM* | ? | 22µM* | 11µM*
COC(=O)c1ccc(C(=O)OC)c(NC(=S)N2CCN(c3cccc(Cl)c3)CC2)c1 | 16µM* | i | -8% | ? | ? | 7%
Cc1ccc(-n2nnnc2-c2ccccc2)cc1 | ? | ? | 3% | -12% | i | 2%
Cc1noc2ncnc(N3CCCC(C(=O)NC(C)C)C3)c12 (stereo not given) | i | i | 9% | 0% | i | -5%
CCOC(=O)c1c(S(=O)(=O)N2CCCC(C(=O)Nc3ccc(C)cc3C)C2)c(C)n(CC)c1C (stereo not given) | i | i | 10% | -28% | i | -9%
N#C/C(=C/c1ccc([N+](=O)[O-])cc1)C(=O)Nc1ccccc1O | ? | i | 45% | 13% | i | -2%
Cn1nc(C(=O)NC2CCCCC2)c2ccccc2c1=O | 16µM* | i | -14% | 0% | i | -4%
CCC(Sc1ncc(S(=O)(=O)c2ccc(Cl)cc2)c(=O)[nH]1)C(=O)Nc1ccc(OC)cc1 (stereo not given) | i | i | 5% | 2% | i | 6%
N#Cc1c(Cl)cccc1N1CCCC1 | i | i | -33% | 1% | i | 42%
O=C(N/N=C/c1ccccn1)c1[nH]c2ccc([N+](=O)[O-])cc2c1-c1ccccc1 | ? | 9.2µM* | ? | ? | ? | 2%
CN1CCN(c2cccc(Nc3nn4c(=O)c5ccc(Br)cc5nc4s3)c2)CC1 | i | i | · | · | · | ·
Cc1ccc(-n2nnc(-c3nsc(NC(=O)c4ccc(C)c(C)c4)n3)c2C)cc1 | i | i | -10% | -7% | i | -12%

Screening results deposited in PubChem by National Center for Advancing Translational Sciences (NCATS).
